Experimental data from the supplement of paper PMC6992640.
Counter-ions that a name gives are not always drawn. ± gives the standard deviation of the averaged measurements.

How the values were obtained:
Assay in all cases: cell viability (% of vehicle); higher = less cytotoxic
Conditions in all cases: 10 µM; 72 h
HCI01 = test system: HCI01 (cells of a triple-negative basal-like breast cancer xenograft)
HCI03 = test system: HCI03 (cells of an ER-positive luminal breast cancer xenograft)
HCI09 = test system: HCI09 (cells of a triple-negative luminal androgen receptor type breast cancer xenograft)
HCI11 = test system: HCI11 (cells of an ER-positive luminal breast cancer xenograft)
HCI13 = test system: HCI13 (cells of an ER-positive luminal breast cancer xenograft)
HCI16 = test system: HCI16 (cells of a triple-negative basal-like breast cancer xenograft)
UCD52 = test system: UCD52 (cells of a triple-negative basal-like breast cancer xenograft)
WHIM2 = test system: WHIM2 (cells of a triple-negative basal-like breast cancer xenograft)
WHIM30 = test system: WHIM30 (cells of a triple-negative basal-like breast cancer xenograft)
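Note: PDX cells carrying CMV promoter-driven luciferase, viability read as total photon flux per second by IVIS imaging following D-luciferin, vehicle control 0.1% DMSO.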

SMILES | cell viability (HCI01) | cell viability (HCI03) | cell viability (HCI09) | cell viability (HCI11) | cell viability (HCI13) | cell viability (HCI16) | cell viability (UCD52) | cell viability (WHIM2) | cell viability (WHIM30)
Cn1cc[nH]c1=S [Methimazole] | 143 ± 11 | 119 | 130 ± 23 | 112 | 82 ± 21 | 126 | 100.1 ± 0.29 | 107 ± 2.4 | 139 ± 3.8
Nc1ccc(S(=O)(=O)c2ccc(N)cc2)cc1 [Dapsone] | 114 ± 18 | 146 | 111 ± 3.1 | 116 | 118 ± 22 | 158 | 116 ± 4.3 | 115 ± 8.2 | 117 ± 10
CNC(C)C1CCC(N)C(OC2C(N)CC(N)C(OC3OCC(C)(O)C(NC)C3O)C2O)O1.O=S(=O)(O)O (stereo unspecified) [Gentamycin Sulfate] | 119 ± 8.9 | 90.7 | 100 ± 26 | 101 | 94.4 ± 9.3 | 97 | 94.8 ± 20 | 72.4 ± 2 | 116 ± 21
O=C([C@H](CCC/N=C(N)/N)NS(=O)(C1=C2NC[C@H](C)CC2=CC=C1)=O)N3[C@@H](C(O)=O)C[C@H](C)CC3 [Argatroban] | 116 ± 7.1 | 130 | 98 ± 6.5 | 116 | 95.2 ± 6 | 96.6 | 80.3 ± 7.5 | 98.9 ± 18 | 132 ± 14
Nc1nc(CC(=O)Nc2ccc(CCNCC(O)c3ccccc3)cc2)cs1 (stereo unspecified) [Mirabegron (YM178)] | 127 ± 6.3 | 109 | 136 ± 51 | 107 | 140 ± 13 | 137 | 82.2 ± 9.6 | 97 ± 19 | 132 ± 4.2
O=C(O)/C=C/c1ccc(O)c(O)c1 [Caffeic acid] | 88 ± 6.6 | 115 | 107 ± 24 | 93.3 | 89.9 ± 9.4 | 137 | 97.2 ± 6 | 86.5 ± 20 | 89.4 ± 2.4
NCC1OC(OC2C(N)CC(N)C(OC3OC(CO)C(O)C(N)C3O)C2O)C(O)C(O)C1O.O=S(=O)(O)O (stereo unspecified) [Kanamycin Sulfate] | 106 ± 5.6 | 92.9 | 90.5 ± 16 | 96.7 | 120 ± 31 | 86.8 | 81.5 ± 0.83 | 80.1 ± 15 | 95.8 ± 11
Cc1cccc(C)c1NC(=O)C1CCCCN1C.Cl (stereo unspecified) [Mepivacaine HCl] | 87.6 ± 1.4 | 89.2 | 97.91 ± 0.71 | 96.2 | 124 ± 2.2 | 118 | 70.4 ± 3.6 | 89.7 ± 14 | 166 ± 4.5
COc1ccccc1OCC(O)CN1CCN(CC(=O)Nc2c(C)cccc2C)CC1.Cl.Cl (stereo unspecified) [Ranolazine 2HCl] | 95.6 ± 9.7 | 124 | 102 ± 7.6 | 109 | 105 ± 6 | 138 | 85.7 ± 14 | 114 ± 1.7 | 158 ± 20
CC12CCC(O)CC1=CCC1C2CCC2(C)C(c3cccnc3)=CCC12 (stereo unspecified) [Abiraterone] | 138 ± 7.1 | 168 | 86.1 ± 4.6 | 76.6 | 145 ± 42 | 111 | 94.1 ± 9.2 | 131 ± 6.1 | 156 ± 22
COC(=O)C=CC(=O)OC [Dimethyl Fumarate] | 126 ± 22 | 129 | 104 ± 5.7 | 95.4 | 70.4 ± 15 | 113 | 94.6 ± 3.6 | 134 ± 30 | 128 ± 18
O=c1nc[nH]c2c1ncn2C1CCC(CO)O1 (stereo unspecified) [Didanosine] | 105.3 ± 0.26 | 139 | 95.4 ± 7 | 118 | 99.18 ± 0.8 | 90.8 | 96.8 ± 9.7 | 98.5 ± 22 | 90.6 ± 1.1
CNNCc1ccc(C(=O)NC(C)C)cc1.Cl [Procarbazine HCl] | 93.5 ± 4.4 | 90.5 | 96.1 ± 13 | 99.7 | 104 ± 21 | 87.6 | 79.7 ± 13 | 98 ± 16 | 83.91 ± 0.74
CCNC1CN(CCCOC)S(=O)(=O)c2sc(S(N)(=O)=O)cc21 (stereo unspecified) [Brinzolamide] | 108 ± 12 | 142 | 97.6 ± 15 | 139 | 132 ± 16 | 100 | 88.17 ± 0.49 | 104 ± 12 | 96.6 ± 7.1
CCCCCCNC(=O)n1cc(F)c(=O)[nH]c1=O [Carmofur] | 110 ± 5.8 | 103 | 67.7 ± 9.4 | 131 | 80.9 ± 6.8 | 108 | 109 ± 41 | 92.5 ± 38 | 120 ± 17
O=C(O)c1ccc2c(c1)nc(Nc1cccc(Cl)c1)c1ccncc12 [CX-4945 (Silmitasertib)] | 115 ± 62 | 111 | 28.5 ± 13 | 137 | 192 ± 22 | 106 | 78 ± 8.1 | 99.48 ± 0.45 | 79.9 ± 14
CCOC(=O)CCC(=O)OC1C(OC2C(C)C(OC3CC(C)(OC)C(O)C(C)O3)C(C)C(=O)OC(CC)C(C)(O)C(O)C(C)C(=O)C(C)CC2(C)O)OC(C)CC1N(C)C (stereo unspecified) [Erythromycin Ethylsuccinate] | 105 ± 5.4 | 97.5 | 97.4 ± 21 | 96.1 | 69.6 ± 1.3 | 132 | 87.3 ± 4.6 | 105 ± 20 | 108 ± 16
COc1cc(C)c(C=CC(C)=CC=CC(C)=CC(=O)O)c(C)c1C [Acitretin] | 113 ± 9.7 | 72.4 | 90.9 ± 14 | 86.5 | 83 ± 13 | 76.7 | 130 ± 8.7 | 90.5 ± 16 | 145 ± 42
Cl.O=C(c1ccc(OCCN2CCCCC2)cc1)c1c(-c2ccc(O)cc2)sc2cc(O)ccc12 [Raloxifene HCl] | 163 ± 35 | 71.2 | 33.7 ± 1.3 | 116 | 50.8 ± 3 | 182 | 80.5 ± 3.9 | 44 ± 7.1 | 156.6 ± 1.1
O=C1Cc2cc(CCN3CCN(c4nsc5ccccc45)CC3)c(Cl)cc2N1 [Ziprasidone] | 98.1 ± 6.7 | 102 | 82.1 ± 4.3 | 96.1 | 95.4 ± 36 | 67.2 | 86.8 ± 2 | 95.6 ± 6.5 | 100 ± 20

SMILES | cell viability (HCI01) | cell viability (HCI03) | cell viability (HCI09) | cell viability (HCI11) | cell viability (HCI13) | cell viability (HCI16) | cell viability (UCD52) | cell viability (WHIM2) | cell viability (WHIM30)
COC(=O)C1C2CC3c4[nH]c5cc(OC)ccc5c4CCN3CC2CC(OC(=O)c2cc(OC)c(OC)c(OC)c2)C1OC (stereo unspecified) [Reserpine] | 123 ± 29 | 112 | 92.8 ± 4.8 | 89 | 129 ± 10 | 132 | 105 ± 1.3 | 88.36 ± 0.5 | 109 ± 7.1
CCCCOc1ccc(OCCCN2CCOCC2)cc1.Cl [Pramoxine HCl] | 137.9 ± 0.65 | 103 | 92.4 ± 8.4 | 112 | 83.5 ± 24 | 116 | 79.6 ± 6 | 166 ± 12 | 133 ± 23
Oc1c(Br)cc(Br)c2cccnc12 [Broxyquinoline] | 81.5 ± 50 | 89.1 | 25.5 ± 7.7 | 98.1 | 34.3 ± 4.1 | 122 | 72.8 ± 42 | 146 ± 60 | 98 ± 4.2
CN1CCCC[C@H]1CCN1c2ccccc2Sc2ccc(S(C)=O)cc21.O=S(=O)(O)c1ccccc1 (stereo partly specified) [Mesoridazine Besylate] | 115 ± 9.3 | 77.9 | 132 ± 60 | 98.2 | 122 ± 10 | 106 | 95.9 ± 8.8 | 85.8 ± 21 | 103 ± 7.5
CC(C)C(=O)Nc1ccc([N+](=O)[O-])c(C(F)(F)F)c1 [Flutamide] | 136 ± 7.3 | 139 | 71.8 ± 8 | 125 | 97.9 ± 8.4 | 78.4 | 78.9 ± 5.1 | 112 ± 33 | 116 ± 6.6
CCOC(=O)C1OC1C(=O)NC(CC(C)C)C(=O)NCCC(C)C (stereo unspecified) | 108 ± 6.8 | 118 | 97.6 ± 1.9 | 91.9 | 165 ± 7.1 | 70.3 | 97.4 ± 3.2 | 105 ± 38 | 99.6 ± 12
S=c1nc[nH]c2nc[nH]c12 [Mercaptopurine (6-MP)] | 108 ± 4.9 | 104 | 116 ± 6 | 81.6 | 92.3 ± 12 | 74.9 | 91.6 ± 4.2 | 99.3 ± 24 | 118 ± 32
COCCc1ccc(OCC(O)CNC(C)C)cc1.COCCc1ccc(OCC(O)CNC(C)C)cc1.O=C(O)C(O)C(O)C(=O)O (stereo unspecified) [Metoprolol Tartrate] | 126 ± 15 | 111 | 112 ± 13 | 95 | 81.4 ± 14 | 112 | 88.1 ± 13 | 94.4 ± 13 | 107 ± 2.7
CNS(=O)(=O)CCc1ccc2[nH]cc(C3CCN(C)CC3)c2c1.Cl [Naratriptan] | 102 ± 13 | 127 | 96.7 ± 4.1 | 72.5 | 86.22 ± 0.42 | 105 | 103 ± 1.1 | 91.5 ± 8 | 109 ± 7.3
CC(C)(C)NCC(O)c1cc(O)cc(O)c1.CC(C)(C)NCC(O)c1cc(O)cc(O)c1.O=S(=O)(O)O (stereo unspecified) [Terbutaline Sulfate] | 114.4 ± 0.83 | 110 | 98.9 ± 20 | 109 | 88.5 ± 2.1 | 127 | 79.6 ± 5.6 | 106 ± 18 | 123 ± 6
CCCS(=O)c1ccc2nc(NC(=O)OC)[nH]c2c1 (stereo unspecified) [Albendazole Oxide] | 115 ± 11 | 144 | 110 ± 35 | 105 | 68.2 ± 9.5 | 106 | 103 ± 11 | 112 ± 34 | 141.6 ± 1.2
CCOC(=O)C1=CC(OC(CC)CC)C(NC(C)=O)C(N)C1.O=P(O)(O)O (stereo unspecified) [Oseltamivir phosphate] | 111 ± 30 | 126 | 93.5 ± 5.9 | 95.4 | 93.1 ± 9 | 124 | 105 ± 16 | 98.9 ± 12 | 113 ± 1.6
Oc1ccc(OC2CCCCO2)cc1 (stereo unspecified) [Deoxyarbutin] | 103 ± 22 | 138 | 127 ± 11 | 112 | 84.9 ± 5.5 | 145 | 129 ± 4.3 | 132 ± 34 | 117 ± 11
C=C[C@]1(C)C[C@@H](OC(=O)CSC(C)(C)CNC(=O)[C@H](N)C(C)C)[C@]2(C)[C@H](C)CC[C@]3(CCC(=O)[C@H]32)[C@@H](C)[C@@H]1O [Valnemulin HCl] | 90.1 ± 7.2 | 107 | 66 ± 3.6 | 91.8 | 63.2 ± 0.68 | 120 | 78.3 ± 4.9 | 102 ± 20 | 114 ± 3
COc1ccc(-c2ccc3cc(C(=O)O)ccc3c2)cc1C12CC3CC(CC(C3)C1)C2 [Adapalene sodium salt] | 115 ± 29 | 81.9 | 114 ± 37 | 98.3 | 183 ± 2.4 | 158 | 157 ± 19 | 104 ± 10 | 96.8 ± 6.8
COC(=O)N=NC=C1C=[N+]([O-])c2ccccc2N1O [Carbadox] | 106 ± 3.1 | 116 | 97.8 ± 8.7 | 107 | 106 ± 28 | 98.8 | 72.3 ± 12 | 96.8 ± 9.7 | 114 ± 9.4
CN(CC=CC#CC(C)(C)C)Cc1cccc2ccccc12.Cl [Terbinafine HCl] | 93.6 ± 30 | 99 | 86.02 ± 0.12 | 81.6 | 73 ± 1.7 | 123 | 70.5 ± 7.4 | 62.8 ± 10 | 91.1 ± 1.7
CC(C)(Sc1cc(C(C)(C)C)c(O)c(C(C)(C)C)c1)Sc1cc(C(C)(C)C)c(O)c(C(C)(C)C)c1 [Probucol] | 83.1 ± 22 | 129 | 116 ± 8.1 | 89.7 | 94.85 ± 0.74 | 103 | 93.68 ± 0.28 | 90.5 ± 23 | 113 ± 1.5
CN1CCC(=C2c3ccccc3CCn3c(C=O)cnc32)CC1 [Alcaftadine] | 94.1 ± 31 | 117 | 94.3 ± 18 | 86.9 | 120 ± 20 | 124 | 92.4 ± 10 | 97.9 ± 3.4 | 114 ± 6.9
